Experimental data from the supplement of paper PMC11732987, “Enantioselective OTUD7B fragment discovery through chemoproteomics screening and high-throughput optimisation” (Communications Chemistry, 2025).

Legend:
Assay in all cases: log2 ratio of Biotin-Ahx-Ub-VS probe labelling (fragment/DMSO); higher = less target engagement (more negative = stronger competition), active = hit call of the paper (q ≤ 0.05, log2 ratio ≤ -1)
Conditions in all cases: compound concentration: 200 uM; treatment time: 3 h
USP34 = USP34 (UniProt Q70CQ2)
Chain of USP34 (Q70CQ2 whole entry, the tested form may be a part): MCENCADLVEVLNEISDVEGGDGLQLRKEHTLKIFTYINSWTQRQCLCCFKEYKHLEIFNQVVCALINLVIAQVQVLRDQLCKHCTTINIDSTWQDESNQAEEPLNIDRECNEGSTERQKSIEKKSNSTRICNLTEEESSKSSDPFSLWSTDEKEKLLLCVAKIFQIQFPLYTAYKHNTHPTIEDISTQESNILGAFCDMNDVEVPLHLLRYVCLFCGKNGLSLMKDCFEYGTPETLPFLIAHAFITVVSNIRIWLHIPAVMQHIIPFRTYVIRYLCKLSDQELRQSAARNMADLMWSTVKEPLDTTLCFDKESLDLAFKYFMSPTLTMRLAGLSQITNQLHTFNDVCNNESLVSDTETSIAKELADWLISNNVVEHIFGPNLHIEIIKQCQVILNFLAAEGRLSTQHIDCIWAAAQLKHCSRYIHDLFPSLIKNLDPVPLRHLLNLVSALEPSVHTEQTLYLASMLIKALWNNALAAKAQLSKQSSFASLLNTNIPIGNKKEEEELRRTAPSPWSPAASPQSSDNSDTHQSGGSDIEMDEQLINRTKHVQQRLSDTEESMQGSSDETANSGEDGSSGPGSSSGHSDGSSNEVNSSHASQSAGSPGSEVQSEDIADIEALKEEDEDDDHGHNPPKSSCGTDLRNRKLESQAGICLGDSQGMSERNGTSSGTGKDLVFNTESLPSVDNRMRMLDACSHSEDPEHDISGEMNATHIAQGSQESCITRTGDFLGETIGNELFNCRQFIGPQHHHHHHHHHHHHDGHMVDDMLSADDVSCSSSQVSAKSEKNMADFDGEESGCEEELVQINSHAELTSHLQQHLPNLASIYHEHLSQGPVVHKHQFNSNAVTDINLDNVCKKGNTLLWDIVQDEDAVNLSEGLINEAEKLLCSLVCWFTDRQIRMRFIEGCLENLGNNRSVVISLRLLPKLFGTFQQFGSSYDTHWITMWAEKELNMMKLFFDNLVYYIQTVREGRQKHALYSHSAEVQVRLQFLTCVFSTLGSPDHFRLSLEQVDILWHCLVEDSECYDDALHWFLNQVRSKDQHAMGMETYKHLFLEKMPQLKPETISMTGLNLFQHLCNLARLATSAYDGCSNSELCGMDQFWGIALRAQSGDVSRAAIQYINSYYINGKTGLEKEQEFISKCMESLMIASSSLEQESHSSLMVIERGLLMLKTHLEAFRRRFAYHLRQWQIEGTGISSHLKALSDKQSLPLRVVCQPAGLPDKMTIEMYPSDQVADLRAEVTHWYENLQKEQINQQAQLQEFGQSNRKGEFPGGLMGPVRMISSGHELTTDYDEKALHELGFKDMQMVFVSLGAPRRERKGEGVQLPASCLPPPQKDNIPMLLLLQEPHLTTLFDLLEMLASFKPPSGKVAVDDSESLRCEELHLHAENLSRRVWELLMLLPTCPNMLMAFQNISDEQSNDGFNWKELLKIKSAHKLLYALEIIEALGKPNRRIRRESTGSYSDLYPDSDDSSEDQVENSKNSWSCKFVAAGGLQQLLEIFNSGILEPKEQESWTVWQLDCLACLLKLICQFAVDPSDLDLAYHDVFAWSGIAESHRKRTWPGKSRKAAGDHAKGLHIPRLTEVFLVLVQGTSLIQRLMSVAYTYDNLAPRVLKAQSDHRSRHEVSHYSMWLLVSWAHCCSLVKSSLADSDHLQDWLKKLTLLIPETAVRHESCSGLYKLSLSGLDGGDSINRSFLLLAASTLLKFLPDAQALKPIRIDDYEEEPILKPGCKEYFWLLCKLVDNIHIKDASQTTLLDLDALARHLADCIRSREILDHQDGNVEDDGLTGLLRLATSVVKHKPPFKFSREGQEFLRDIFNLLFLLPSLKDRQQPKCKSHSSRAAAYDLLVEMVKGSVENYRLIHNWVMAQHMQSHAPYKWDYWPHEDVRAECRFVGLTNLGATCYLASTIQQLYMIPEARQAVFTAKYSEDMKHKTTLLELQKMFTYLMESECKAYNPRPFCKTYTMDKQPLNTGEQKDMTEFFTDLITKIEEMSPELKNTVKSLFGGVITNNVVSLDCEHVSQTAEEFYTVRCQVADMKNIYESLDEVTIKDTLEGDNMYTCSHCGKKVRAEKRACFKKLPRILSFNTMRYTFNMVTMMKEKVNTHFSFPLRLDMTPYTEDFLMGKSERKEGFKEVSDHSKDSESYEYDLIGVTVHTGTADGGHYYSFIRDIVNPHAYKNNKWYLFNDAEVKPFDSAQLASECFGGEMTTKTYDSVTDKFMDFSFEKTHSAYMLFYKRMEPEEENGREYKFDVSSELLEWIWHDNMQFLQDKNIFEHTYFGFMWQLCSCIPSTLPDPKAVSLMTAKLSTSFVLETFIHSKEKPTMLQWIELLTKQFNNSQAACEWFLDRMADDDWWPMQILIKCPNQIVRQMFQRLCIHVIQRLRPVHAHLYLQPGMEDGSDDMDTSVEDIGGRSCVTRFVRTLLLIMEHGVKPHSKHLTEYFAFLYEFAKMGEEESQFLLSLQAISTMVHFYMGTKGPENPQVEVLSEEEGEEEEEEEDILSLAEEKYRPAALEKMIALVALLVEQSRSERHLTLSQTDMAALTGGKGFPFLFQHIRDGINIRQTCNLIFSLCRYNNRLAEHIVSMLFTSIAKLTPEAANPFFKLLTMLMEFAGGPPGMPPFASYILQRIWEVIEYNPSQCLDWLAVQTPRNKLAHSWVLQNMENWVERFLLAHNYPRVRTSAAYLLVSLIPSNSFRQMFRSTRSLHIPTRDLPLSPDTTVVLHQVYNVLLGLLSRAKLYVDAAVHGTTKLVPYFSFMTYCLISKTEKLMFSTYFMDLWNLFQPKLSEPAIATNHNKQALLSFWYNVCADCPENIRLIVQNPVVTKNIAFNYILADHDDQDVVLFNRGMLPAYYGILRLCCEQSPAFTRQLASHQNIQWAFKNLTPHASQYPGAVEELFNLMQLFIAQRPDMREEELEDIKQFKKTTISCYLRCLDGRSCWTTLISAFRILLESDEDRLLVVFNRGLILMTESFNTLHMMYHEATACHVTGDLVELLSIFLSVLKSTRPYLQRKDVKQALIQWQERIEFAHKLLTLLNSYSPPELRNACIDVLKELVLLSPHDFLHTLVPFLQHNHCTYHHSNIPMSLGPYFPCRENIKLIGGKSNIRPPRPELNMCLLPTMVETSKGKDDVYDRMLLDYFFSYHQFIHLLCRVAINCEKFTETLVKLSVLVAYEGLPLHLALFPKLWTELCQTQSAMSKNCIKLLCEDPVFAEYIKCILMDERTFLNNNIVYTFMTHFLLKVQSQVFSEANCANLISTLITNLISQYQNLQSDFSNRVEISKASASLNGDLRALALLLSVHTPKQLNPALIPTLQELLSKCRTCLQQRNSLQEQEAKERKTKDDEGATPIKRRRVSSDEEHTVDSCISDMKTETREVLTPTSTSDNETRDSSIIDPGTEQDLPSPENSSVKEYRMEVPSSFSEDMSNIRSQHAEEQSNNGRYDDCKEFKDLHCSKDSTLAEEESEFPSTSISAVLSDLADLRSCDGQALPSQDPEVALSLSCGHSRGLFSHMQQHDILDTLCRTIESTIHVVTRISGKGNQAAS
How it was run: (§1)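 HEK293T lysate (495 µg per sample, in Tris/CHAPS/IGEPAL buffer with protease inhibitors) was exposed in triplicate for 3 h to fragment at 200 µM or to vehicle, then to Biotin-Ahx-Ub-VS at 0.5 µM final for 1 h. Labelled DUBs were enriched on NeutrAvidin, digested with LysC and trypsin, and analysed by diaPASEF LC-MS/MS. Spectronaut label-free quantities were normalised to the global median, and values are average log2 ratios of fragment over vehicle from an unpaired t-test. Only proteins with ≥2 unique peptides were used.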

USP36 = molecular target: T1, USP36 (UniProt Q9P275)
T1 sequence (whole entry): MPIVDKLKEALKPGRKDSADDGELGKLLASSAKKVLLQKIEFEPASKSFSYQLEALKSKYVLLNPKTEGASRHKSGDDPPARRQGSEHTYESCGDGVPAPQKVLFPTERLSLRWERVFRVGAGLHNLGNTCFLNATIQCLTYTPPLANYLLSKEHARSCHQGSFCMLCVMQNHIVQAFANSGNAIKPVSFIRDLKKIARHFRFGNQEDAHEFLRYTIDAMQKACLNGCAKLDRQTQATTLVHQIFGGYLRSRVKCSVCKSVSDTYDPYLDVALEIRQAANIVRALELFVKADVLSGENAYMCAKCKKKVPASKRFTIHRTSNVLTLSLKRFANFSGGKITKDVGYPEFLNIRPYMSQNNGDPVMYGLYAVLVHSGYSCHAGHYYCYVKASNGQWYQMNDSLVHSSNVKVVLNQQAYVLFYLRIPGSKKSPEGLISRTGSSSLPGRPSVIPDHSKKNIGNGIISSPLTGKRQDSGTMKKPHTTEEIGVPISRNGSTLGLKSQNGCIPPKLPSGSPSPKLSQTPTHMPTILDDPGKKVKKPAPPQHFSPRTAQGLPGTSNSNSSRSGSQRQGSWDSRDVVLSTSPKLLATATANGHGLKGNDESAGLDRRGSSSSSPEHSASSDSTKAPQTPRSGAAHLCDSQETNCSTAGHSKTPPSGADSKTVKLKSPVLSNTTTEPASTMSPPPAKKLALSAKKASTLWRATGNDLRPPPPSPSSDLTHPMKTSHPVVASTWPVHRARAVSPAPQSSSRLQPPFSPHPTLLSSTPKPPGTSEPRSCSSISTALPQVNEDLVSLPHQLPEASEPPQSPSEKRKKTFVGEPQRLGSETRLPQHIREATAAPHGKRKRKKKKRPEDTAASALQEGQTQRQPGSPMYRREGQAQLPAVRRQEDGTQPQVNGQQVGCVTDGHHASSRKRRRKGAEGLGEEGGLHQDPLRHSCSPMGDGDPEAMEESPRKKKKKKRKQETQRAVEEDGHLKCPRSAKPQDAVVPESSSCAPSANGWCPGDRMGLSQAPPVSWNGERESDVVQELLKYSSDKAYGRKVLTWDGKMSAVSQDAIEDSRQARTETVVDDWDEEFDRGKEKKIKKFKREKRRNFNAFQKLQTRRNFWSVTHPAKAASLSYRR
How it was run: as §1

USP38 = molecular target: T2, USP38 (UniProt Q8NB14)
T2 sequence (whole entry): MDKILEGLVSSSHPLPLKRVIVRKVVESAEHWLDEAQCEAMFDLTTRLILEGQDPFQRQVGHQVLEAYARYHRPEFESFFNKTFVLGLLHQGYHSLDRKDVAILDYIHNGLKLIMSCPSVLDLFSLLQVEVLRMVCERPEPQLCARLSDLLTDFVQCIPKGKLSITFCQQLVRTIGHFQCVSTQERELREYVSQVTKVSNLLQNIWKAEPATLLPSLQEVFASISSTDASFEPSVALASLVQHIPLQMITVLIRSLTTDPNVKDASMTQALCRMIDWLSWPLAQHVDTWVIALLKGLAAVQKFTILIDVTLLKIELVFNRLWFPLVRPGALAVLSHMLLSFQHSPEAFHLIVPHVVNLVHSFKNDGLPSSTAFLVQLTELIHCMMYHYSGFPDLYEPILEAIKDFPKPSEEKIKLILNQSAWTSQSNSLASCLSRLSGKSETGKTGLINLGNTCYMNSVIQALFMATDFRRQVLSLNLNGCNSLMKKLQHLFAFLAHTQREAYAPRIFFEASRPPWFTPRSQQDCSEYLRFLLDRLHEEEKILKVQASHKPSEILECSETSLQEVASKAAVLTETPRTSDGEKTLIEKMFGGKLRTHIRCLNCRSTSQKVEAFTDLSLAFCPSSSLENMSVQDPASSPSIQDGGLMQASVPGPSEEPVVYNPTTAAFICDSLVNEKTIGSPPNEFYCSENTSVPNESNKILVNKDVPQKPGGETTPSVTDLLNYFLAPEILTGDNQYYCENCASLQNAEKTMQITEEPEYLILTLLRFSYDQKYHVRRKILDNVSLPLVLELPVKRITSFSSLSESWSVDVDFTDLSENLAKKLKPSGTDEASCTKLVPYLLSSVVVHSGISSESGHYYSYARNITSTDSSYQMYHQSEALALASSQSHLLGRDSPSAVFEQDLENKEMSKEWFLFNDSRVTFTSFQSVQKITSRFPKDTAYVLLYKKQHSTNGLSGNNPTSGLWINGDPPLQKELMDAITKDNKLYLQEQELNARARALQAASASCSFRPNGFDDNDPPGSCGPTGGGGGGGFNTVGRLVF
How it was run: as §1

USP39 = molecular target: T3, USP39 (UniProt Q53GS9)
T3 sequence (whole entry): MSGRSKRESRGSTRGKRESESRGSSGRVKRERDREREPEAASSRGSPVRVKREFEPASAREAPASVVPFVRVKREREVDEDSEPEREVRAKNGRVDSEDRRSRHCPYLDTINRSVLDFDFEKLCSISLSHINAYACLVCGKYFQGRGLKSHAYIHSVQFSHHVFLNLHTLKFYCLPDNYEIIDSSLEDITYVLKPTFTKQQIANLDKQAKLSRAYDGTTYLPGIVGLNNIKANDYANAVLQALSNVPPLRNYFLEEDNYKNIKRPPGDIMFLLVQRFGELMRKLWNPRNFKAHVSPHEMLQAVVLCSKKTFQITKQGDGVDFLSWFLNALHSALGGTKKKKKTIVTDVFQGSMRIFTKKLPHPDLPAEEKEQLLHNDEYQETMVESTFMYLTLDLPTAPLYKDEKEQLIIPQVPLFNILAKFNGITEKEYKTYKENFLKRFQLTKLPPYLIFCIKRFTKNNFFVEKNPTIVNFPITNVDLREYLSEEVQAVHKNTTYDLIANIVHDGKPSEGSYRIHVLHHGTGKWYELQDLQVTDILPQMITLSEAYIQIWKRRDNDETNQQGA
How it was run: as §1

USP4 = molecular target: T4, USP4 (UniProt Q13107)
T4 sequence (whole entry): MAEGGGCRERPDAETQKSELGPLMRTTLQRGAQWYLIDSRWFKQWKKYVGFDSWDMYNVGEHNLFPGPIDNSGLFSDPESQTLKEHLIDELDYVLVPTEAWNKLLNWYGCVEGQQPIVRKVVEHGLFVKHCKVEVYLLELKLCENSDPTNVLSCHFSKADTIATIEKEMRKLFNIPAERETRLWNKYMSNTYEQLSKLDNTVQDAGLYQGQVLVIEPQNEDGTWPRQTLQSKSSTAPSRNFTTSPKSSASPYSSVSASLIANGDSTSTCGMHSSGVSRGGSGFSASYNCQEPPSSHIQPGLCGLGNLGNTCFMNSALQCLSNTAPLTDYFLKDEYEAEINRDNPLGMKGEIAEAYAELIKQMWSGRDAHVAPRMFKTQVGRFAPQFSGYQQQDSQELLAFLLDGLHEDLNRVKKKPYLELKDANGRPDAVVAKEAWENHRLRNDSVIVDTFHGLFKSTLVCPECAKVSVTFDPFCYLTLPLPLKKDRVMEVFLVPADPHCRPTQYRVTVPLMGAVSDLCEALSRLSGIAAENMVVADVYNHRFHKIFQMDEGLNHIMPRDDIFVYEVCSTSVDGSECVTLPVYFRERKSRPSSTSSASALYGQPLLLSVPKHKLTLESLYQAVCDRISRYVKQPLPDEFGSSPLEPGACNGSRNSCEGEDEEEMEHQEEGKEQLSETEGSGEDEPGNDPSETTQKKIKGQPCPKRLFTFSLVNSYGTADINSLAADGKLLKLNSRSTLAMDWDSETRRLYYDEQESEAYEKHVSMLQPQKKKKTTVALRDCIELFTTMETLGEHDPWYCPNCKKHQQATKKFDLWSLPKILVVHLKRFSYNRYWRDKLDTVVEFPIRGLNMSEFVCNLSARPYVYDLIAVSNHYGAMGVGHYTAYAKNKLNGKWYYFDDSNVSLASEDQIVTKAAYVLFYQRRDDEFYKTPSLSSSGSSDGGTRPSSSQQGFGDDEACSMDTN
How it was run: as §1

Measured: log2 ratio of Biotin-Ahx-Ub-VS probe labelling

CC1(NC(=O)CCl)CCS(=O)(=O)C1 (stereo not given)
inactive: USP34 -0.257 | USP36 -0.302 | USP38 -0.653 | USP39 -0.0411 | USP4 -0.424
